Shown are actives, neighbours in structure and some others; about 3.3% of the full set was active somewhere.
Calb FLC = C. albicans growth inhibition with fluconazole, primary screen, CaCi-2 strain, Alamar Blue fluorescence; C. albicans CaCi-2 (fluconazole-resistant clinical isolate) + fluconazole, 48 h; growth inhibition, % (no concentration beside the values); 300,000 tested, 0.57% active;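 active = growth inhibition above about 58% in most replicates, limit read from the data, passing the limit was not always enough; inconclusive = exactly half the replicates above a set limit; inactive = most replicates below a set limit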;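 note: all wells also contain fluconazole at 8 µg/ml as a sub-toxic cotreatment; 0% = median of DMSO wells and 100% = median of geldanamycin control wells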
H9c2 protect = cardioprotection against H2O2-induced cell death, primary screen, uHTS, H9c2 cells, ATPLite luminescence. H9c2 cardiomyocytes, H2O2 injury protection, 2 h. protection from H2O2 cell death, % at 20 µM. AID 588492, 2011. 360,000 tested, 0.63% active;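 active = compounds giving at least 50% protection of heart cells from peroxide-induced death in the single-dose screen, raw or plate-pattern-corrected value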;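 note: 0% = DMSO wells with peroxide and 100% = DMSO wells without peroxide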
Efflux pump inh = inhibitors of Candida efflux pumps in yeast, primary screen, S. cerevisiae, Nile Red, multiplex | S. cerevisiae Candida pump triplex | inhibition, % at 10 µM | 330,000 tested, 0.44% active | AID 485275, 2010;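 active = plate passing quality check with inhibition over a set limit, or well fluorescence over plate mean plus 4 SD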;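 note: Nile Red retained in pooled yeast measured as flow cytometry median fluorescence; 0% = buffer negative control and 100% = Enniatin B positive control; higher means more Nile Red kept so more efflux inhibition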
PHOSPHO1 block = PubChem AID 1565. recombinant PHOSPHO1, absorbance phosphatase assay. inhibition, % at 13.3 µM. 290,000 tested, 1.1% active; in the data active = inhibition above about 60%
Cl transport mod = KCC2 cotransporter modulators, thallium flux, primary screen, cell-based, HEK293 KCC2, FluoZin-2 fluorescence, MLSMR | Solute carrier family 12 member 5 (Homo sapiens), Q9H2X9 | KCC2 cells, thallium flux FluoZin-2 fluorescence | B-score of Tl+ flux slope (higher = more flux/activation; lower = inhibition) at 10 µM | 190,000 tested, 2.2% active | AID 1456, 2008;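 active = thallium flux slope and its plate-corrected score both differing from the plate sample mean at a set confidence after two filtering rounds, in either direction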;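 note: slope of fluorescence scaled to starting intensity during 10 to 20 s after thallium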
Target sequence (Q9H2X9 whole entry, looked up): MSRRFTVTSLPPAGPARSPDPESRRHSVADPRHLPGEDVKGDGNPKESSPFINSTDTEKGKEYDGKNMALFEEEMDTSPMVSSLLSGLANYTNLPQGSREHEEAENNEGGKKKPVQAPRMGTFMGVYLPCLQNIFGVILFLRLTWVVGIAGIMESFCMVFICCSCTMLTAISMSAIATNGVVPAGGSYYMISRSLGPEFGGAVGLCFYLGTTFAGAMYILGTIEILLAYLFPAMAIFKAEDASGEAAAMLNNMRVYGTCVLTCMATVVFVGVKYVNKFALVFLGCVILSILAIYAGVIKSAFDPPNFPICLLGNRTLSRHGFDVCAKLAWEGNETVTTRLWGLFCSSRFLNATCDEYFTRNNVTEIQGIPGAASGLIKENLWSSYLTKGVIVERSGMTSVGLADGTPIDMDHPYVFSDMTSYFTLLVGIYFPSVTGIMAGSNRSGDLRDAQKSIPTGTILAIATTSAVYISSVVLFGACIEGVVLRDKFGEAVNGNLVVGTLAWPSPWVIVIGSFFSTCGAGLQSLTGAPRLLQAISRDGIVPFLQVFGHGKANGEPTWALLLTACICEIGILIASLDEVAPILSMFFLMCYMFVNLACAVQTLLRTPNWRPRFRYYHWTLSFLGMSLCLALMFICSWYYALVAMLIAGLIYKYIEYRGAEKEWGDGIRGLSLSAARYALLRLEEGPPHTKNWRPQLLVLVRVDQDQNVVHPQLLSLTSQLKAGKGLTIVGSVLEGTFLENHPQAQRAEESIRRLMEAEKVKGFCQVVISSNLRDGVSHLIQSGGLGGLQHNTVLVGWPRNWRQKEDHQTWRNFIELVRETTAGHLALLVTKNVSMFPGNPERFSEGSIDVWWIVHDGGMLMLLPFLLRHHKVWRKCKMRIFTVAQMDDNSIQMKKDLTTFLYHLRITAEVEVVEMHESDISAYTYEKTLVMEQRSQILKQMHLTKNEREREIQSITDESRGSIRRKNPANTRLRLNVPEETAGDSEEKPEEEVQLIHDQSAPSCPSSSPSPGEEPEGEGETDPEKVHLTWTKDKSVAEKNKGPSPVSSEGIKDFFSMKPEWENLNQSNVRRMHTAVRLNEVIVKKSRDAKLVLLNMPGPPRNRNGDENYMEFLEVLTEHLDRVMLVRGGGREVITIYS
KCC2 secondary = KCC2 modulators in sodium-free buffer, confirmation, cell-based, HEK293 KCC2, thallium flux, secondary assay; shares compounds with Cl transport mod; FluoZin2 fluorescence; stronger effect = higher value; normalised thallium flux (F/F0 slope) at 10 µM; 3,700 tested, 15% active; AID 1713, 2009;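 active = thallium flux slope above the same plate's solvent-only control mean plus 3 SD; inconclusive = the two replicate wells disagree; inactive = no significant difference from solvent-only control wells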
KCC2 bumet counter = thallium flux persisting under bumetanide in KCC2 cells, confirmation, counter-screen for KCC2 modulator project, cell-based, HEK293 KCC2, FluoZin2, secondary assay 3; 3,700 tested, 49% active; HEK293-KCC2 + bumetanide/ouabain; stronger effect = higher value; shares compounds with Cl transport mod; AID 1714, 2009; normalized thallium flux at 10 µM;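 active = thallium entry rate above the same plate's blocked-transporter control wells by more than 3 SD; inconclusive = the two repeat wells disagree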;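 note: raw slope of fluorescence over initial fluorescence between 10 and 20 s after thallium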
KCC2 sec2 = KCC2 modulators without ouabain present, confirmation, cell-based, HEK293 KCC2, thallium flux, FluoZin2, secondary assay 2. shares compounds with Cl transport mod. thallium flux FluoZin2 fluorescence; actives lie on both sides; F/F0 rise rate, 10–20 s post-thallium. normalized thallium flux at 10 µM. 3,700 tested, 23% active;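 active = thallium flux slope more than 3 SD above or below the plate's solvent-only control mean, mostly below; inconclusive = the two repeat wells disagreed; inactive = no significant shift from solvent-only controls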;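 note: raw slope with 0.1% DMSO as baseline and bumetanide as block control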
HEK293 Tl flux = thallium flux modulation in parental HEK cells, confirmation, counter-screen for KCC2 modulator project, cell-based, counterscreen 1 | 3,700 tested, 46% active | HEK293 parental cells, thallium flux FluoZin2, ouabain; baseline-ratio fluorescence slope, 10–20 s after thallium | thallium flux rate (normalised fluorescence) at 10 µM | shares compounds with Cl transport mod;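 active = thallium flux rate significantly above the same plate's solvent-only control wells, beyond their mean plus 3 SD; inconclusive = the two replicate wells gave conflicting results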
KCC2 ouabain = KCC2 inhibitors and activators, ouabain retest, confirmation, HEK-KCC2 cells. shares compounds with Cl transport mod. HEK293-KCC2, thallium flux FluoZin2 fluorescence; bidirectional: low = inhibitor, high = activator. raw Tl+ flux slope (below DMSO = inhibition, above = activation) at 10 µM. 3,700 tested, 48% active. AID 1717, 2009;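 active = thallium flux slope beyond 3 SD from same-plate DMSO control mean in most replicates, usually higher, sometimes lower; inconclusive = repeat tests gave conflicting results; inactive = no significant difference from controls in most replicates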;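 note: slope of initial-normalized fluorescence between seconds 10 and 20 after thallium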
HEK counter2 = native HEK Tl+ uptake effects, second counter-screen – HEK cells, counterscreen 2, counter-screen for KCC2 modulator project, confirmation; thallium flux slope at 10 µM; HEK293 parental, thallium flux FluoZin-2 fluorescence slope; shares compounds with Cl transport mod; 3,700 tested, 33% active;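 active = thallium flux slope above the same plate's solvent-control mean plus 3 SD in both duplicate wells; inconclusive = duplicate wells that disagreed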;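 note: run without ouabain in cells lacking the KCC2 cotransporter; slope of fluorescence scaled to its starting value between 10 and 20 s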
An asterisk follows results filed as active; ? = inconclusive; . = not tested or not shown.

SMILES | Calb FLC | H9c2 protect | Efflux pump inh | PHOSPHO1 block | Cl transport mod | KCC2 secondary | KCC2 bumet counter | KCC2 sec2 | HEK293 Tl flux | KCC2 ouabain | HEK counter2
Cc1nn(Cc2ccc([N+](=O)[O-])cc2)c(=O)n1-c1cccc(Cl)c1 | 11 | -4 | 0 | 15 | -0.39 | . | . | . | . | . | .
O=C1Cc2ccccc2C(=O)N1CCc1ccccc1 | -2 | 1 | 0 | 22 | . | 0.0067 | 0.0047 | 0.028 | 0.0074 | 0.018 | 0.011
CC(Oc1ccc2ccc(=O)oc2c1)C(=O)N1CCOCC1 (centres undefined) | -1 | 1 | 0 | . | . | . | . | . | . | . | .
Cc1ccc(C(=O)CCC2CCCCC2=O)cc1 (centres undefined) | -26 | 5 | 0 | -23 | . | 0.0058 | 0.012* | 0.031 | 0.0075 | ? | 0.01
CCSc1nnc(NC(=O)C2CCCN(C(=O)c3ccc(Cl)cc3)C2)s1 (centres undefined) | . | 0 | . | . | . | . | . | . | . | . | .
COc1ccc(NC(=O)COC(=O)c2ccc(S(=O)(=O)N(C)c3ccccc3OC)cc2)c(OC)c1 | . | . | . | 52 | . | . | . | . | . | . | .
O=C(Nc1ccc(F)cc1)Nc1nnc(-c2ccncc2)s1 | -11 | -16 | 0 | -6 | 1.3 | . | . | . | . | . | .
Cn1c(C(=O)OC(C(=O)NC2CCCC2)c2cccnc2)cc2sccc21 (centres undefined) | 12 | 2 | 0 | -10 | -2.7* | 0.0083 | 0.0063 | 0.028 | 0.0075 | 0.045* | 0.011*
NC1=NC[C@@H](Cc2ccc(O)cc2)N1CCc1cc(C(F)(F)F)cc(C(F)(F)F)c1 | -2 | -1 | 0 | -4 | -3.2* | 0.0056 | 0.0045 | 0.022* | 0.0076 | 0.014* | 0.0096
Cc1cccc[n+]1CC(=O)/C=C1\N(C)c2ccccc2C1(C)C | -1 | -14 | 0 | -15 | -0.15 | . | . | . | . | . | .
Cc1oc(-c2ccc(Cl)cc2)nc1CS(=O)CC(=O)NCc1cccs1 (centres undefined) | 2 | 1 | 0 | 13 | -3.6* | 0.0065 | 0.0064 | 0.028 | 0.0069 | 0.017 | 0.0097
Cc1ccc(/C=N/NC(=O)c2nnn(-c3nonc3N)c2C(C)C)o1 | 0 | 3 | 0 | 12 | . | . | . | . | . | . | .
COc1cc(NC(=S)NC(=O)c2cccs2)ccc1NC(=O)C(C)C | 6 | -2 | 0 | 43 | 5.1* | 0.0099 | 0.024* | 0.03 | 0.01* | ? | 0.011*
O=C1OCCC1Sc1ncnc2sc3c(c12)CCC3 (centres undefined) | 10 | 7 | 0 | 14 | 3.3* | 0.0055 | 0.024* | ? | 0.018* | ? | 0.018*
CN1C(=S)SC(N(O)C(=O)Nc2ccccc2)C1(C)C (centres undefined) | -5 | -3 | 0 | 14 | 0.93 | . | . | . | . | . | .
Cc1ccc(Nc2cc(-c3ccccc3)nc3ncnn23)cc1 | -2 | 5 | 0 | 32 | -0.12 | . | . | . | . | . | .
CC(C)NC(=O)c1ccc2sc([C@H]3C[C@H](O)[C@@H](CO)O3)nc2c1 | . | 4 | . | . | . | . | . | . | . | . | .
N#Cc1nc(Cc2cccc3ccccc23)oc1NCc1ccco1 | 25 | -16 | 0 | 16 | . | ? | 0.0049 | ? | ? | 0.014* | 0.011
C=C1c2cc3c(cc2NC(=S)N1Cc1ccccc1)OCO3 | -2 | 0 | 0 | 70* | 53* | 0.016* | 0.099* | 0.032 | 0.035* | 0.047* | 0.016*
COc1ccc2[nH]cc(C(=O)CCl)c2c1 | 56 | -2 | 0 | 30 | 0.024 | . | . | . | . | . | .
CC(C)CCn1c(O)c(N=Nc2ccccn2)c2ccccc21 | -1 | -9 | 0 | -4 | 6.9* | 0.0092 | 0.021* | 0.035 | ? | ? | 0.013
Cc1cc(NC(=O)Cn2nc(C(=O)O)c3ccccc3c2=O)c([N+](=O)[O-])cc1C | 3 | 30 | 0 | 26 | . | . | . | . | . | . | .
CC(C)Oc1ccc(C(=O)Nc2cccc(S(=O)(=O)N3CCCC3)c2)cc1 | . | -12 | 0 | . | . | . | . | . | . | . | .
CCc1ccc(-c2nc(CS(=O)CC(=O)NC3CCCCCC3)c(C)o2)cc1 (centres undefined) | -5 | -2 | 0 | 12 | . | . | . | . | . | . | .
Cc1nnc(NC(=O)c2ccc3ccccc3c2)o1 | . | -11 | 0 | -7 | . | 0.012* | 0.016* | 0.03 | 0.011* | 0.026* | 0.01
SMILES | Calb FLC | H9c2 protect | Efflux pump inh | PHOSPHO1 block | Cl transport mod | KCC2 secondary | KCC2 bumet counter | KCC2 sec2 | HEK293 Tl flux | KCC2 ouabain | HEK counter2
Cc1sc2nc(SCC(=O)N3CCCCC3)[nH]c(=O)c2c1C | -1 | 39 | 0 | -2 | 0.62 | . | . | . | . | . | .
S=c1[nH]nc(-c2ccccc2)n1/N=C/c1cccs1 | 105* | -1 | 0 | 38 | . | 0.0056 | 0.04* | 0.043* | 0.025* | 0.037* | 0.027*
CCC(CC)c1nnc(NC(=O)c2cccc(S(=O)(=O)N3CCOCC3)c2)s1 | . | 1 | 0 | . | . | . | . | . | . | . | .
COc1cc(-c2cc(NC=O)c3ncc(-c4ccc(F)cc4)n3c2)cc(OC)c1OC | . | 35 | . | . | . | . | . | . | . | . | .
CC1Cc2ccccc2N1C(=O)CO/N=C/c1ccccc1OC(F)F (centres undefined) | -1 | -4 | 0 | -16 | -5.6* | 0.0062 | ? | 0.023* | ? | 0.013* | 0.01
COc1ccc(Nc2nnc(SCc3cc(=O)n4ccsc4n3)s2)cc1 | 6 | 63* | 0 | 0 | -5.2* | 0.011 | 0.0065 | 0.03* | 0.0036 | 0.017* | 0.012
Cn1c(SCC(=O)NCC2COc3ccccc3O2)nnc1C(F)(F)F (centres undefined) | . | 2 | 0 | . | . | . | . | . | . | . | .

Screens (PubChem BioAssay)
